ELG1 DNA repair = ELG1-dependent DNA repair inhibition | HEK293T ELG1-luciferase reporter, luminescence, 16 h; DNA damage induced by 5-fluorouridine | Potency, µM (series often up to 46.1 µM), inactives show at the top dose activity change, negative = inhibition, most hits filed as inhibitors | actives 2.3% (n = 330,000) | AID 504467; also: % is scaled to controls: 0 for no effect and ±100 for the full control effect; nearly all actives have a fitted effect of over 55% in size
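Reporter activity after DNA damage by 5-fluorouridine is monitored. Compound-treated cells incubate 16 hr at 37 °C, then ONE-Glo is added for 30 min before luminescence reading.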
KB-V1 cytotox = kills drug-selected multidrug resistant KB-V1 cells; KB-V1 MDR cells viability, CellTiter-Glo, 72 h; AID 1347076; Potency, µM (series often up to 46.1 µM), actives largely listed as cytotoxic; actives 3.4% (n = 400,000); also: % is scaled to controls: 0 for no effect and ±100 for the full control effect; nearly all actives have a fitted effect of over 60% in size
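Cytotoxicity toward P-gp-expressing KB-V1 cells was determined as loss of CellTiter-Glo luminescence after 72 h at 37 degrees C. Compounds were tested in quantitative HTS format across a concentration range, with curves fitted to normalized data.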
MCF10A rerep = DNA re-replication induction in MCF 10a cells. Potency, µM (top dose mostly 46.1 µM), inactives show at the top dose activity, positive = re-replication, hits mostly activators. actives 2.9% (n = 350,000). AID 624296. MCF 10A DNA re-replication, Hoechst nuclear intensity, 48 h; also: % of control where 0% means no effect; nearly all actives have a fitted effect of over 50% in size
SW480 rerep = induces DNA re-replication in SW480 colon adenocarcinoma cells. SW480 DNA re-replication, Hoechst DNA content imaging, 48 h. Potency, µM (top dose mostly 46.1 µM), inactives show at the top dose re-replication activation, usual class: activators. actives 1.8% (n = 340,000). AID 624297; also: % of control where 0% means no effect; nearly all actives have a fitted effect of over 55% in size
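SW480 cells exposed to compounds for 48 hr at 37 C, 5% CO2, then Hoechst-stained 40 min. Nuclear DNA content imaged by fluorescence scanning (405 nm excitation, 500-530 nm emission); re-replication scored as increased high-intensity nuclei.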
KB-3-1 cytotox = KB-3-1 parental cell cytotoxicity; KB-3-1 viability, CellTiter-Glo ATP luminescence, 72 h; Potency, µM (doses to about 46.1 µM), usual class: cytotoxic; actives 1.4% (n = 400,000); also: % is scaled to controls: 0 for no effect and ±100 for the full control effect; nearly all actives have a fitted effect of over 60% in size
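Luminescent ATP read-out (CellTiter-Glo) measures survival of drug-naive KB-3-1 cells after 72 h compound exposure at 37 °C. Titration series was screened from lowest to highest concentration, with DMSO vehicle plates as background controls.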
Active calls of the source: *; i = inactive; ? = inconclusive; / = no result given; ! = repeats disagree; [ ] = another dose, or the depositor's remark. A selection: hits, their analogues and other compounds. The true share with any hit is near 8.1%. Calls follow the shape of the dose curve; as a rule, active = well fitted curve in the direction sought with a large enough effect; inconclusive = small, poorly fitted or top-dose-only effect, or another doubt; inactive = no such curve, though single readings can be large; an effect the other way counts as inactive or inconclusive. Potency is read from the fitted curve at half-maximal effect.

SMILES	ELG1 DNA repair	KB-V1 cytotox	MCF10A rerep	SW480 rerep	KB-3-1 cytotox
COc1ccc(CCNC(=S)Nc2cc(C)cc(C)c2)cc1	-5%	18µM*	-6%	2%	i
CC(=O)Nc1cccc(-c2ccnc3c2CC(C(=O)Nc2ccc(F)c(Cl)c2)O3)c1 (configuration not stated)	/	i	/	/	i
COCCCn1c(C(=O)NC2CCCCC2C)cc2c(=O)n3cccc(C)c3nc21 (configuration not stated)	13µM*	i	?	-8%	i
CC1(C(=O)NCc2ccc(C(F)(F)F)cc2)CCN1Cc1ccc(-c2ccccc2)o1 (configuration not stated)	/	i	/	/	i
COc1cc(-c2cc(C(=O)Nc3ccc(S(N)(=O)=O)cc3)c3ccccc3n2)cc(OC)c1OC	?	i	?	9%	i
Cc1cc(SCC(=O)Nc2ncc(Cl)cc2Cl)nc2ccccc12	-5%	6.5µM*	11%	?	i
C#CCN(C)CC/C=C1\c2ccccc2CSc2ccccc21	-9%	i	?	16µM*	i
Cn1c(=O)c2cc(S(=O)(=O)NCCC(=O)N3CC=C(c4ccccc4)CC3)ccc2n(C)c1=O	?	23µM*	-12%	-1%	i
CS(=O)(=O)c1nc([N+](=O)[O-])nn1CCCc1ccccc1	/	?	4.6µM*	-129%	26µM*
O=C(NC(c1ccccc1)c1ccsc1)C1CCN(Cc2ccc(Oc3ccccc3)cc2)CC1 (configuration not stated)	/	i	/	/	i
CCc1nn(CC(=O)N2CCC(C)CC2)c(=O)c2cc3occc3n12	/	i	/	/	i
CCOC(=O)C1CCN(S(=O)(=O)c2cc3c(cc2C)NC(=O)CO3)CC1	-22%	i	18%	-7%	i
Cc1noc(NS(=O)(=O)c2ccc(N/C=C/C(=O)c3ccc(F)cc3)cc2)c1C	?	?	-3%	2%	i
Cc1nn2c(-c3ccccc3)nnc2c2ccccc12	?	5.8µM*	0%	-2%	?
CC(=O)c1cc2c(cc1NC(=O)CSc1ncccn1)OCO2	/	i	/	/	i
O=c1oc(C2(O)CCCCC2)cc2ccccc12	3%	i	3%	-2%	i
COc1cccc(-c2noc(C3CCCN(C(=O)c4ccccc4OC)C3)n2)c1 (configuration not stated)	?	i	9%	0%	i
O=C(Cc1ccc(Cl)cc1)NNC(=O)C(=O)NC1CCCCC1	2%	i	-15%	10%	i
CCN1C/C(=C/c2ccc(N3CCOCC3)cc2)C(=O)/C(=C/c2ccc(N3CCOCC3)cc2)C1	?	18µM*	23µM*	16µM*	?
COc1ccc(NC(=O)C2(C)CCN2Cc2cccc(OC)c2OC)cc1OC (configuration not stated)	/	8.2µM*	/	/	?
CCOc1ccc(CCN2C(=O)C(=O)N([C@@H](Cc3ccc(O)cc3)CN3CCC[C@@H]3CN3C(=O)C(=O)NC[C@@H]3Cc3ccccc3)C[C@@H]2Cc2ccccc2)cc1	/	i	?	5%	i
CCc1ccc(CNC(=O)c2ccc(CSc3nc4ccncc4n3Cc3ccccc3)cc2)cc1	/	i	/	/	i
Cc1nn(Cc2ccccc2)c(C)c1NC(=O)c1ccc([N+](=O)[O-])cc1[N+](=O)[O-]	0%	?	-41%	16µM*	i
COC(=O)c1nn(-c2ccc(OC)cc2)c(=O)c2c(N)sc(C)c12	20%	i	-4%	29µM*	i
COc1ccc(C(=O)/C(Br)=C/C(=O)O)cc1	/	/	21µM*	?	/
SMILES	ELG1 DNA repair	KB-V1 cytotox	MCF10A rerep	SW480 rerep	KB-3-1 cytotox
Cc1ccccc1NC(=O)c1c(NC(=O)c2ccco2)sc2c1CCC(C(C)(C)C)C2 (configuration not stated)	/	i	/	/	i
CC(=O)Nc1ccc(NC(=O)COC(=O)c2c(C)nn(-c3ccccc3)c2C)cc1	-25%	i	5%	0%	i
COC(=O)CSc1nnc2n1C(C)(C)Cc1ccccc1-2	-4%	i	5%	-1%	i
COc1ccccc1OCC(=O)N(Cc1nc(-c2ccccc2)no1)C1CCCCC1	?	16µM*	16%	11%	?
CN1CCCc2cc(C=O)ccc21	21%	i	1%	-4%[9.22 µM]	i
Cc1cc(SCn2nnc3ccccc3c2=O)nc2ccccc12	?	16µM*	25%	0%	i
Cc1cccc(N2CCN(C(=O)c3ccc(S(=O)(=O)N(C)c4ccccc4)cc3)CC2)c1C	?	23µM*	5.2µM*	10µM*	?
Cc1c2cnn(-c3ccccc3)c(=O)c2c(C)n1C(C)C(=O)Nc1ccccc1C(F)(F)F (configuration not stated)	/	i	/	/	i
CCOc1ccccc1N1CCN(C(=O)c2cc3ccccc3cc2OC)CC1	4%	16µM*	2.1µM*	15µM*	3.7µM*
COc1ccc(-c2nc(NC(=O)Cn3cnnn3)sc2C)cc1	6%	i	2.1µM*	3%	i
CC(C)CCN1C(=O)c2ccccc2C1c1nnnn1C(C)C (configuration not stated)	/	i	/	/	i
Cn1c(Cl)cnc1C1CC(=O)c2cc(Cl)ccc2O1 (configuration not stated)	0%	?	?	10µM*	?
COC(=O)c1ccc(-c2sc3nc(N4CCOCC4)c4c(c3c2N)CCCC4)o1	?	i	?	0.63µM*	?
COC(=O)c1cc(NC(=S)NCc2ccc(Cl)cc2)cc(C(=O)OC)c1	0%	i	?	112%	i
COc1ccccc1CN(Cc1nc2ccccc2c(=O)[nH]1)C(=O)Nc1ccccc1C	?	i	?	10%	i
COC(=O)C1=CN(c2cc(C)cc(C)c2)C=C(C(=O)OC)C1c1cccc(F)c1	11%	?	3.7µM*	?	i
COc1cc(SC)ccc1C(=O)Nc1ccc(C)cc1	?	?	2%	6%	?
O=C(O)CCC(=O)Nc1nnc(C(F)(F)F)s1	-3%	?	-1%	-3%	i
COc1ccc2cc3cc(C(=O)N4CCN(Cc5ccc6c(c5)OCO6)CC4)oc3nc2c1	23µM*	?	?	3%	i
Cc1ccc(-n2c(N)cc(=O)nc2SCC(=O)NC2CCCCC2)cc1C	-6%	/	-4%	-2%	/
CCOC(=O)c1c(NC(=O)CSc2nnc(-c3c[nH]c4ccccc34)n2CCOC)sc2c1CCCC2	-27%	i	15%	?	18µM*
CCCCN(CCCC)c1nc2ccccc2nc1NS(=O)(=O)c1ccc(NC(C)=O)cc1	-5%	i	12µM*	21µM*	i

Assay outcomes as filed in PubChem BioAssay.
